In PubChem BioAssay (NCATS):
Inconclusive results are not listed. Active and inactive are the calls of the source. Calls follow the shape of the dose curve; as a rule, active = well fitted cell-killing curve with a large enough effect; inconclusive = small, poorly fitted or top-dose-only effect, or effect the other way; inactive = flat fitted curve, though single readings scatter. Where a SMILES comes first, the peptide text is derived from it. [ ]: non-standard residue; d: D form. ξ: configuration not given here. ξPhe(βξ-Me) = CC(c1ccccc1)C(N)C(=O)O; GABA = NCCCC(=O)O

Assays:
Test in all cases: Primary qHTS to identify gynecologic anti-cancer compounds using libraries of approved drugs and bioactive compounds (AID 1345084); also: nearly all actives have a fitted effect of over 55% in size
Hek293T = conditions: Gynecologic cancer cell panel viability, ATPlite luminescence, 48 h, control line for the selectivity index; series mostly up to 57.5 µM
In short: (§1)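 Luminescence from the ATPlite ATP-monitoring reagent indicates viable cell number; lower signal means cytotoxicity. Cells received compound 16 h after seeding and were exposed for 48 h across five concentrations.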

JEG-3 = conditions: Gynecologic cancer cell panel viability, ATPlite luminescence, 48 h; series mostly up to 57.5 µM
In short: as §1

OV90 = conditions: Gynecologic cancer cell panel viability, ATPlite luminescence, 48 h; series mostly up to 57.5 µM
In short: as §1

PA-1 = conditions: Gynecologic cancer cell panel viability, ATPlite luminescence, 48 h; series mostly up to 57.5 µM
In short: as §1

Tov-21-G = conditions: Gynecologic cancer cell panel viability, ATPlite luminescence, 48 h; series mostly up to 57.5 µM
In short: as §1

Tov112D = conditions: Gynecologic cancer cell panel viability, ATPlite luminescence, 48 h; series mostly up to 57.5 µM
In short: as §1
% is scaled to controls: 0 for no effect and ±100 for the full control effect.

CC1(C)CCC[C@@]2(C)[C@H]1[C@H](O)C=C1COC(=O)[C@@]12O
inactive: Potency (Hek293T) | Potency (JEG-3) | Potency (OV90) | Potency (PA-1) | Potency (Tov-21-G) | Potency (Tov112D)

Cc1cc(C)c(S(=O)(=O)N(Cc2ccc(-c3cccc(S(C)(=O)=O)c3)cc2)Cc2ccc(C(F)(F)F)o2)c(C)c1
inactive: Potency (Hek293T) | Potency (JEG-3) | Potency (OV90) | Potency (PA-1) | Potency (Tov-21-G) | Potency (Tov112D)

CCN[C@@H]1C[C@H](N)[C@@H](O[C@H]2OC(CN)=CC[C@H]2N)[C@H](O)[C@H]1O[C@H]1OC[C@](C)(O)[C@H](NC)[C@H]1O
inactive: Potency (Hek293T) | Potency (JEG-3) | Potency (OV90) | Potency (PA-1) | Potency (Tov-21-G) | Potency (Tov112D)

C=CCc1ccc(O[C@@H]2O[C@H](CO)[C@@H](O)[C@H](O)[C@H]2O)c(OC)c1
inactive: Potency (Hek293T) | Potency (JEG-3) | Potency (OV90) | Potency (PA-1) | Potency (Tov-21-G) | Potency (Tov112D)

FC(F)(F)c1cc(C(F)(F)F)c2ccc3nc(-c4nnco4)cn3c2n1
inactive: Potency (Hek293T) | Potency (JEG-3) | Potency (OV90) | Potency (PA-1) | Potency (Tov-21-G) | Potency (Tov112D)

CNC(=O)O[C@H]1COc2ccc(N3CCN(C4COC4)CC3)cc2[C@@H]1NC(=O)c1ccc(F)cc1
inactive: Potency (Hek293T) | Potency (JEG-3) | Potency (OV90) | Potency (PA-1) | Potency (Tov-21-G) | Potency (Tov112D)

CC(=O)OCC1=C[C@H](O)[C@@H]2C(C(=O)O)=CO[C@@H](O[C@@H]3O[C@H](CO)[C@@H](O)[C@H](O)[C@H]3O)[C@H]12
inactive: Potency (Hek293T) | Potency (JEG-3) | Potency (OV90) | Potency (PA-1) | Potency (Tov-21-G) | Potency (Tov112D)

COCC(=O)N1CCc2cc(-c3csc(NC(=O)c4cc(OC)cc(OC)c4)n3)ccc21
inactive: Potency (Hek293T) | Potency (JEG-3) | Potency (OV90) | Potency (PA-1) | Potency (Tov-21-G) | Potency (Tov112D)

O=C1NC(=Nc2ccccc2F)S/C1=C\c1ccc(C(=O)O)cc1
inactive: Potency (Hek293T) | Potency (JEG-3) | Potency (OV90) | Potency (PA-1) | Potency (Tov-21-G) | Potency (Tov112D)

CC(C)CC1NC(=O)C(C(C)c2ccccc2)NC(=O)C(C(C)C)NC(=O)C(C)NC(=O)CCCNC(=O)C(Cc2c[nH]c3ccccc23)NC(=O)C(C)NC1=O (stereo not drawn) (cyclo([GABA]AV[ξPhe(βξ-Me)]LAW); configuration not given here)
inactive: Potency (Hek293T) | Potency (JEG-3) | Potency (OV90) | Potency (PA-1) | Potency (Tov-21-G) | Potency (Tov112D)

Nc1nc(CC(=O)Nc2ccc(CCNCC(O)c3ccccc3)cc2)cs1 (stereo unspecified)
inactive: Potency (Hek293T) | Potency (JEG-3) | Potency (OV90) | Potency (PA-1) | Potency (Tov-21-G) | Potency (Tov112D)

COC(=O)C1C(c2ccc(O)cc2)C(C(=O)OC)C1c1ccc(O)cc1 (stereo unspecified)
inactive: Potency (Hek293T) | Potency (JEG-3) | Potency (OV90) | Potency (PA-1) | Potency (Tov-21-G) | Potency (Tov112D)

CC1(C)CCCC2(C)C(CO)C3CCC2C31 (stereo unspecified)
inactive: Potency (Hek293T) | Potency (JEG-3) | Potency (OV90) | Potency (PA-1) | Potency (Tov-21-G) | Potency (Tov112D)

C=C1CCC2C(C)(C)C(O)CCC2(C)C1CCC(C)CCOC(=O)CCC(=O)O (stereo unspecified)
inactive: Potency (Hek293T) | Potency (JEG-3) | Potency (OV90) | Potency (PA-1) | Potency (Tov-21-G) | Potency (Tov112D)

COC(=O)C1=CO[C@@H](O[C@@H]2O[C@H](CO)[C@@H](O)[C@H](O)[C@H]2O)[C@@H]2[C@@H](C(=O)OC)[C@@H](O)C(O)[C@H]12 (stereo partly specified)
inactive: Potency (Hek293T) | Potency (JEG-3) | Potency (OV90) | Potency (PA-1) | Potency (Tov-21-G) | Potency (Tov112D)

CC1(C)CCCC2(C)C3=C(C(=O)OC3O)C(O)CC12 (stereo unspecified)
inactive: Potency (Hek293T) | Potency (JEG-3) | Potency (OV90) | Potency (PA-1) | Potency (Tov-21-G) | Potency (Tov112D)

C[C@H]1[C@H](C)CC[C@]2(C(=O)O)CC[C@]3(C(=O)O)C(=CCC4[C@@]5(C)CC[C@H](O[C@@H]6O[C@H](C)[C@@H](O)[C@H](O)[C@H]6O)C(C)(C)C5CC[C@]43C)[C@H]12 (stereo partly specified)
inactive: Potency (Hek293T) | Potency (JEG-3) | Potency (OV90) | Potency (PA-1) | Potency (Tov-21-G) | Potency (Tov112D)

O=C(O)Cc1nn(Cc2nc3cc(C(F)(F)F)ccc3s2)c(=O)c2nccnc12
inactive: Potency (Hek293T) | Potency (JEG-3) | Potency (OV90) | Potency (PA-1) | Potency (Tov-21-G) | Potency (Tov112D)

C[C@@H]1O[C@@H](O[C@@H]2[C@@H](O)[C@H](O[C@@H]3[C@@H](O)[C@@H](O)[C@H](O[C@H]4[C@H](OC(=O)[C@]56CCC(C)(C)C[C@H]5C5=CCC7[C@@]8(C)C[C@H](O)[C@H](O[C@@H]9O[C@@H](C)[C@H](O)[C@@H](O)[C@H]9O)[C@@](C)(CO)C8CC[C@@]7(C)[C@]5(C)C[C@H]6O)O[C@H](C)[C@H](O)[C@@H]4O)O[C@H]3C)OC[C@H]2O)[C@H](O)[C@H](O)[C@H]1O (stereo partly specified)
inactive: activity change, negative = cytotoxicity (Hek293T) 5.23% [at 6.55 µM] | activity change, negative = cytotoxicity (JEG-3) 1.34% [at 6.55 µM] | activity change, negative = cytotoxicity (OV90) 4.8% [at 6.55 µM] | activity change, negative = cytotoxicity (PA-1) 7.81% [at 6.55 µM] | activity change, negative = cytotoxicity (Tov-21-G) -0.124% [at 6.55 µM] | activity change, negative = cytotoxicity (Tov112D) 9.68% [at 6.55 µM]

C=C(C)C1CC2(CO)C(=CC1=O)CCC(O)C2C (stereo unspecified)
inactive: Potency (Hek293T) | Potency (JEG-3) | Potency (OV90) | Potency (PA-1) | Potency (Tov-21-G) | Potency (Tov112D)

COc1cc(/C=C/C(=O)OC2CC(C)=C(C(=O)O)/C2=C/CO[C@@H]2O[C@H](CO)[C@@H](O)[C@H](O)[C@H]2O)ccc1O (stereo partly specified)
inactive: Potency (Hek293T) | Potency (JEG-3) | Potency (OV90) | Potency (PA-1) | Potency (Tov-21-G) | Potency (Tov112D)
